The structures appear in SMILES notation. Screen size: about 68,000 compounds; about 2,700 (4%) showed an effect of 50% or more. The full list was thinned out, with strong results kept by preference.

The subject of the assay is Plasmodium berghei. Briefly: Screen against P. berghei liver stage (PbLuc), transformed with Luciferase, at 2uM. The class given is functional, HepG2. Conditions: tested at 2 uM.
Take `O=C(NCc1ccccn1)c1cncc(C2CCCN2)n1` (configuration not stated): the INHIBITION was 20.28%.
In the case of `O=C(CCn1ncc2ccccc21)N1CCCC(Cc2cccnc2)C1` (configuration not stated), the INHIBITION came out at 20.44%.
With `Cc1csc(CN2CCC(C(=O)O)(n3ccc(-c4ccco4)n3)CC2)n1` the figure was -8.84%; with `Cc1cc(C(=O)N(C)Cc2cccs2)nc(N2CCCC2)n1`, 50.9%; with `Cc1cc(C(=O)N(C)Cc2cccs2)nc(N2CCOCC2)n1`, -3.54%.
Next, `Cc1cc(C(=O)N(C)Cc2cccs2)nc(N2CCCCC2)n1`: -14.24%; `c1nc(N2CCCC2)ncc1CN1CCCC(CN2CCCCC2)C1` (configuration not stated): 52.45%.
With `NC(=O)CCC1CCCN(Cc2cnc(N3CCCCC3)nc2)C1` (configuration not stated) the figure was 44.23%.
Turning to `CC(C)c1ncc(CN2CCCC(CO)C2)cn1` (configuration not stated), the INHIBITION is listed as 1.42%.
In the case of `Cc1ccoc1C(=O)NC1CCN(Cc2cccc3ccccc23)CC1`, the INHIBITION is listed as 3.48%.
Regarding `CC(=O)N(C)CC(=O)NC(C)c1ccc(OCCC(C)C)cc1` (configuration not stated), the INHIBITION is listed as 29.41%.
On to `N#Cc1c(N)nc2c(c1-c1c[nH]nc1C1CCCCC1)COCC2`, for which the INHIBITION is -64.94%.
For the molecule `Cn1nc(C2CC2)c2c1NC(=O)CC2c1cc(CN2CCCC2)cs1` (configuration not stated), the INHIBITION is recorded as 73.26%.
Next, `CCCn1nc(C)c2c1NC(=O)CC2c1ccc(CN2CCCC2)s1` (configuration not stated): 5.02%; `Cn1nc(C2CC2)c2c1NC(=O)CC2c1ccc(CN2CCCCC2)s1` (configuration not stated): 22.63%; `O=C(CC1CCCC1)N1CCC(c2nnc(-c3ccccn3)o2)CC1`: 9.09%.
As for `Cc1cc(C(=O)NCCC(=O)N2CCCc3ccccc32)no1`, the INHIBITION is 12.39%.
With `COc1c(C(=O)NCc2cccnc2)nnn1Cc1ccc(C)cc1` the figure was -19.47%.
For `Cc1ccc2c(c1)Oc1ncccc1C(=O)N2`, the INHIBITION is recorded as 9.43%.
Turning to `CN(CC(=O)NCCC#N)C(c1ccccc1)c1ccccc1`, the INHIBITION came out at 21.71%.
Consider `CN(CC(=O)NCCC#N)C(c1ccccc1)c1ccc(F)cc1` (configuration not stated), for which the INHIBITION is on record as 13.11%.
Turning to `CC(c1ccccc1)N(C)CC(=O)NCCC#N` (configuration not stated), the INHIBITION turned out to be 59.24%.
`O=C(CCc1cc2n(n1)CCN(CCCn1cccc1)C2)N1CCCC1`: the INHIBITION stood at 5.1%.
With `CC1(C)CC(N(Cc2cccnc2)Cc2cccc(F)c2)CC(C)(C)N1` the figure was -4.26%.
Next, `O=C(CN1CCC(c2cccc(F)c2)C1)NCC(F)(F)F` (configuration not stated): 20.28%; `CCCc1nn(C2CCN(C(C)C)C2=O)c(=O)o1` (configuration not stated): -78.95%; `CC(C)c1ncncc1C(=O)N1CCCN(Cc2cccs2)CC1`: 8.37%.
Next, `O=C(NCC1CC1)C1CCC2(CCN(C(=O)c3ccncc3)CC2)O1` (configuration not stated): 52.36%; `Cc1ccc(-n2ccnc2)c(C(=O)NCCCN(C)C)c1`: 20.21%; `CC(=O)NCC1CCC2(CCN(c3ncnc4oc(C)nc34)CC2)O1` (configuration not stated): -7.91%.
Turning to `OCC1CCC2(CC1)CN(Cc1ccccc1F)Cc1ccccc1O2` (configuration not stated), the INHIBITION is 2.71%.
As for `CN1CCC2(CC1)CN(C(=O)c1cccc3cccnc13)CCN2C`, the INHIBITION is 9.11%.
With `CC(=O)N1CCN(C(=O)Cc2cnc(-c3c(Cl)cccc3Cl)s2)CC1` the figure was 25.61%.
With `Cc1cc(C[C@@H]2COC[C@H]2NCc2ccc(C)c(C)c2)on1` the figure was 53.24%; with `OC[C@H]1CN(Cc2c(Cl)cncc2Cl)C[C@H]1CN1CCOCC1`, 14.13%; with `Cn1ccnc1CN1CCN(c2ccc(C#N)cc2F)CC1`, -5.15%.
With `O=C(O)c1ccccc1-n1cnc(CN2CCCc3ccccc32)c1` the figure was 37.36%.
`CCN1CC(C(=O)NCc2ccnc(-n3cccn3)c2)CC1=O` (configuration not stated): the INHIBITION is recorded as 2.46%.
For the molecule `O=C(Nc1cccnc1)[C@H]1CN(C2CCCC2)C[C@H]2OCC[C@@H]12`, the INHIBITION is reported as -42.87%.
With `COCC(=O)N(CCC(=O)OC)CC1CCCO1` (configuration not stated) the figure was 10.4%.
Next, `CCC(C)NC(=O)Nc1cccc(OCCCC#N)c1` (configuration not stated): 12.39%; `COc1ccc(OC2CCN(C(=O)CCc3n[nH]c(N)n3)CC2)cc1`: -88.55%.
In the case of `Fc1ccc(N2CCCN(Cc3ccc(-c4cc[nH]n4)o3)CC2)cc1`, the INHIBITION is -62.99%.
With `c1cnc(N2CC[C@@H](OCC3CC3)[C@@H]2Cc2cccnc2)nc1` the figure was 23.21%.
Turning to `CS(=O)(=O)N1C[C@H]2CC[C@@H](C1)N(C(=O)CCc1n[nH]c3c1CCCC3)C2`, the INHIBITION is recorded as -4.58%.
Next, `O=C(c1cn2ccsc2n1)N1CCN(CC2CC2)[C@@H]2CS(=O)(=O)C[C@@H]21`: -18.12%; `CCCn1nc2c(cc1=O)CN(Cc1nc(C)c(C)o1)CC2`: 44.43%.
Next, `O=C(CCCc1ncc(-c2ccccc2)o1)N1CCN(CCO)CC1`: 56.67%; `CN1CCN(C2COC3(CCN(Cc4ccc(F)cc4)CC3)C2)CC1` (configuration not stated): -0.38%.
With `Cc1cc(C)nc(C2CCN(c3ccncn3)C2)n1` (configuration not stated) the figure was 80.06%; with `CCc1nnc2n1CCN(CC(=O)Nc1cc(C)on1)C2`, 13.91%; with `Cn1cccc1C(=O)NS(=O)(=O)c1cnn(-c2ccccc2F)c1`, 25.21%.
Turning to `O=C(NCc1cncc2c1CCN(C1CCOCC1)C2)c1ccno1`, the INHIBITION was found to be 36.06%.
With `CCn1cc(C(=O)N(C)Cc2c(F)cccc2Cl)cn1` the figure was 53.13%.
With `O=C1NCCN1C1CCN(CC(O)c2ccccc2F)CC1` (configuration not stated) the figure was -54.48%.
With `CC(=O)NC(C)C1=CCCN(Cc2ccc(C(=O)O)cc2)C1` (configuration not stated) the figure was 43.44%; with `CN(C)CCn1c2c(ccc1=O)CCN(Cc1cnn(C)c1)CC2`, 19.16%; with `CCNc1ncc(C(=O)NCc2ccc(F)c(C(F)(F)F)c2)cn1`, -18.6%.
`CN(Cc1cccnc1)CC1CN(C(=O)C2CC2)Cc2nccn2C1` (configuration not stated): the INHIBITION is 6.8%.
As for `CN(C)Cc1nc2c(o1)CN(S(=O)(=O)c1cccs1)C2`, the INHIBITION was -0.45%.
With `CS(=O)(=O)N1C[C@H](C(=O)Nc2cccnc2)[C@@H]2CCO[C@@H]2C1`, the INHIBITION turned out to be 51.27%.
As to `COC1CCN(CCNC(=O)NCC(C)c2cccc(C)c2)CC1` (configuration not stated), the INHIBITION worked out at 38.83%.
Next, `CN1CCOC(CNCc2csc(C3CCCC3)n2)C1` (configuration not stated): 60.71%; `CS(=O)(=O)N1CC(c2n[nH]c3ncccc23)C1`: 31.98%.
With `Cc1nc(CN2CCCC(c3nc(C)n4c(C)c(C)sc34)C2)co1` (configuration not stated) the figure was -12.89%; with `CC(C)(C)n1cc(CNc2ccc(CNS(C)(=O)=O)cc2)cn1`, 38.49%; with `CCOc1ccccc1NC(=O)CN(C)Cc1ccccc1Cl`, 55.73%.
`Cc1ccc(N2CC3(COCCN(Cc4nccs4)C3)OCC2=O)s1` (configuration not stated): the INHIBITION was 58%.
On to `CS(=O)(=O)NCC1CCCN(C(=O)Nc2ccccc2Cl)C1` (configuration not stated), for which the INHIBITION is recorded as -7.21%.
With `O=C(c1ncccn1)N1CCC2(CC1)COC(COc1ccccn1)C2` (configuration not stated) the figure was 17.35%; with `Cc1cccc(C(=O)N2CCCCC2c2[nH]ncc2S(C)(=O)=O)c1` (configuration not stated), 52.69%; with `CC(C)NC(=O)NC(C)c1nc(-c2ccccc2)cs1` (configuration not stated), -22.08%.
As for `O=C1COC2(COCCN(c3ccccn3)C2)CN1c1cccc(F)c1` (configuration not stated), the INHIBITION is 16.2%.
Turning to `O=S(=O)(NCc1ccccc1)Nc1ccc(-n2cncn2)cc1`, the INHIBITION was 4.12%.
With `Cn1cc(CN2C[C@H]3CCN(C(=O)c4cscn4)C[C@H]3C2)cn1` the figure was 34.24%; with `Cc1cc(NC(=O)CN2CCCCC2Cn2nc(C)nc2C)on1` (configuration not stated), 27.5%.
With `OC1(CNC2CCN(c3ccccn3)CC2)CCc2ccccc21` (configuration not stated) the figure was 29.13%; with `CCc1nc(CC(=O)NCC2(C(N)=O)CCOCC2)cs1`, 55.36%.
In the case of `CS(=O)(=O)c1cccc(C(=O)NCc2nc3cc(F)ccc3[nH]2)c1`, the INHIBITION is on record as 30.57%.
With `CCO[C@@H]1C[C@H]2CN(S(=O)(=O)c3cccs3)CCN2C1` the figure was -49.68%.
Consider `Cc1ccc(NC(=O)N(C)C)c(C(=O)OCC(=O)NC2CCCC2)c1`, for which the INHIBITION is listed as 49.71%.
Consider `CS(=O)(=O)Cc1ccc(NC(=O)c2cccnc2)cc1F`, for which the INHIBITION is on record as -35.1%.
With `COCCOCC(=O)NCc1ccc(N(C)C)nc1` the figure was 64.08%; with `O=C1CC(N(C(=O)c2ccc(F)c(F)c2)C2CC2)C(=O)N1` (configuration not stated), -20.51%; with `Cn1nc(C2CCN(C(=O)c3cnccn3)C2)cc1CCO` (configuration not stated), -18.15%.
With `Cc1cccc(NC(=O)C2CSCN2C(=O)c2cnccn2)c1C` (configuration not stated) the figure was -1.85%; with `O=C(C1CCOCC1)N1CCC2(CC1)CN(c1ccsc1)C(=O)CO2`, -17.15%; with `CN(C)CCN1CC(C(=O)N2CCC(c3cc(=O)[nH]cn3)CC2)CC1=O` (configuration not stated), 47.64%.
Next, `COCc1cnc2n1CCN(C(=O)C1=CCCC1)C2C` (configuration not stated): 53.46%.
In the case of `COC1CCN(C(=O)CC(C)(C)C)CC(=O)N(C)c2ccccc21` (configuration not stated), the INHIBITION turned out to be 51.71%.
Regarding `Cn1ccc(C(=O)Nc2cccc(-c3ccc4c(c3)CCO4)n2)cc1=O`, the INHIBITION worked out at -17.18%.
As to `CC(=O)c1cc(C(=O)NC2(c3ccc(Br)cc3)CC2)n(C)c1`, the INHIBITION was found to be 63.4%.
Regarding `Cn1ccnc1C(=O)N1CCC2(CCN2c2ncccn2)C1` (configuration not stated), the INHIBITION is on record as 6.07%.
Next, `CCn1c(C)nnc1CN(C)C1CCN(Cc2c(C)noc2C)C1` (configuration not stated): 4.72%; `Cc1ccc(CN(C(=O)NC2CCS(=O)(=O)C2)C2CC2)o1` (configuration not stated): 1.88%.
Next, `COc1ccc(-c2cc3nn(CC(N)=O)c(=O)n3c(C)n2)cc1`: 52.74%; `Cc1ccc(N2CCO[C@H]3CN(Cc4ccccn4)C[C@H]32)nn1`: 4.99%.
With `COCCNC(=O)C(C)N1CCN(C)CC1` (configuration not stated), the INHIBITION amounted to 7.9%.
Take `CC(C)CN1C[C@@H]2C(=O)NC3(CCN(C(=O)c4cccnc4)CC3)[C@@H]2C1`: the INHIBITION is 14.47%.
As to `CCn1cnnc1CNC(=O)N1CCOC(c2ccccc2Cl)C1` (configuration not stated), the INHIBITION worked out at 42.19%.
Next, `COc1ccnc(CN2CCC=C(C(C)NC(C)=O)C2)c1OC` (configuration not stated): 21.97%; `CC1c2ncc(COc3cccnc3)n2CCN1C(=O)C1=CCCC1` (configuration not stated): -7.05%.
With `Cc1ccc(CN2CC[C@H](c3nnc(COc4ccc(F)cc4)o3)C2)o1`, the INHIBITION is listed as 17.76%.
Turning to `Cn1cc(C2CCCN2Cc2csc(Cc3ccccc3)n2)cn1` (configuration not stated), the INHIBITION is 3.48%.
Regarding `Cc1ncsc1C(=O)N(C)Cc1ccncc1`, the INHIBITION was found to be -25.22%.
Next, `CC1CN(C(=O)Nc2cc(C(F)(F)F)c[nH]c2=O)CC(C)(C)O1` (configuration not stated): 51.31%; `CC(=O)N1CCCC(c2ccnc(Nc3cnccn3)n2)C1` (configuration not stated): -39.95%.

(Values after ChEMBL document CHEMBL4513216, “Probing the Open Global Health Chemical Diversity Library for Multistage-Active Starting Points for Next-Generation Antimalarials” (ACS Infect Dis, 2020).)
